Sampled rows, rich in hits. Any-hit rate of the full collection: about 2.6%.
CCT chaperon mod: cytosolic chaperonin activity modulation | purified chaperonin ATPase assay, HTRF ADP detection, 30 min | activity change, % (test concentration not listed), hits read low | 360,000 tested, 0.3% active | AID 651819; in the data active = activity change below about -30%; note: % is set by controls: 0 for no effect and ±100 for the full control effect
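Nucleotide hydrolysis assay: TRiC at 20–40 nM final (set by batch activity) with 10 uM ATP, 30 min at 37 °C, in presence of 76 uM compound. Detection by competitive ADP HTRF, 30 min ambient.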
Nrf2 ARE act: Nrf2 pathway activation; AID 624171; Potency, µM (doses to about 46.1 µM), for inactives: at the highest dose activation, most hits filed as activators; 410,000 tested, 0.31% active; AREc32 ARE-luciferase reporter (MCF7-derived line), luminescence, 24 h; note: potency is the fitted concentration of half-maximal effect; % of control where 0% means no effect; nearly all actives have a fitted effect of over 65% in size
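Reporter line AREc32 (ARE-Fluc), seeded overnight in OPTI-MEM with 5% FBS; compound pin-transferred, 24 hr at 37 deg C, 5% CO2; luminescent read-out.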
TCR act: T cell receptor activation; Potency, µM (titrated, usually from 9.22 µM), without a hit: at the highest dose activation of IL-2 secretion, hits mostly activators; 330,000 tested, under 10 active; primary human leukocytes, anti-CD3, IL-2 HTRF, 48 h; AID 504894; note: % of control where 0% means no effect
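Activity was scored as IL-2 release from primary human leukocytes given only a TCR signal (a-CD3 beads) plus compound for 48 hr. Detection used a two-antibody HTRF format read at 665nm.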
A549 viability: counter-screen for Nrf2 inhibitors: cytotoxicity in A549 cells; A549 ARE-Fluc cells, CellTiter-Fluor viability, 18-24 h; Potency, µM (highest dose often 46 µM), for inactives: at the highest dose activity change, negative = cytotoxicity, usual class: inhibitors; 390,000 tested, 0.16% active; note: potency is the fitted concentration of half-maximal effect; % is set by controls: 0 for no effect and ±100 for the full control effect
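A549 ARE-Fluc cells in 5% FBS OPTI-MEM, 5000 cells/well, rested 2 h then exposed to compounds in concentration-response for 18-24 h at 37 °C. Viability by CellTiter-Fluor fluorescence (Ex 405/Em 525) after 30 min; luciferase luminescence (BugLite, 15 min, RT) read afterwards.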
Nrf2 block: Nrf2 pathway inhibition; 360,000 tested, 2.1% active; Potency, µM (titrated, usually from 46 µM), for the others: at the highest dose activity change, negative = inhibition, actives largely listed as inhibitors; A549 ARE-Fluc reporter, luciferase luminescence, 18-24 h; note: potency is the fitted concentration of half-maximal effect; % is set by controls: 0 for no effect and ±100 for the full control effect; nearly all actives have a fitted effect of over 60% in size
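In this cell-based qHTS, ARE-driven firefly luciferase in A549 cells reports Nrf2 activity; the luminescent signal after BugLite lysis is the measured value, with a prior CellTiter-Fluor read for cell health.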
A-T KAP1 phos: potential ataxia-telangiectasia treatment | F2112 A-T fibroblasts, KAP-1 phosphorylation AlphaLISA; neocarzinostatin DNA damage 30 min before lysis | Potency, µM (titrated, usually from 57.5 µM), for the others: top-dose activation, hits mostly activators | 320,000 tested, 0.19% active; note: potency is the fitted concentration of half-maximal effect; % of control where 0% means no effect; nearly all actives have a fitted effect of over 45% in size
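ATM-like activity read as KAP-1 phosphorylation via AlphaLISA donor/acceptor antibody pairs after lysis and 6 hr at 25C. Cells were ATM-null patient fibroblasts (F2112, hTERT), dosed 60 min, then exposed to the DSB inducer NCS for 30 min.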
Starred values were filed as active, the others as inactive; ? = inconclusive; / = no result given; [ ] = dose if it differs, or a comment. Unless noted, calls come from the whole dose curve; as a rule, active = well fitted curve in the direction sought with a large enough effect; inconclusive = small, poorly fitted or top-dose-only effect, or another doubt; inactive = no such curve, though single readings can be large; an effect the other way counts as inactive or inconclusive.

SMILES	CCT chaperon mod	Nrf2 ARE act	TCR act	A549 viability	Nrf2 block	A-T KAP1 phos
O=C(c1ccc(CSc2nc3ccncc3n2Cc2ccccc2)cc1)N1CCCCCC1	/	1%	/	-11%	?	/
C#Cc1ccc([C@H]2C=C(C(=O)NCc3nc4ccccc4[nH]3)O[C@@H](OCc3ccc(CO)cc3)C2)cc1	-1	-1%	-1%	-1%	17%	/
Cc1sc(NC(=O)Cn2[nH]c(=O)c3ccccc3c2=O)nc1-c1ccccc1	-1	0%[9.22 µM]	9%[46.1 µM]	-16%	16µM*	4%
Cc1cc[n+](Cc2ccc([N+](=O)[O-])cc2)cc1	3	0%	-8%	-9%	?	-1%
COc1ccc(S(=O)(=O)N2CCOCC2)cc1NC(=O)CN(C)Cc1c(F)cccc1Cl	0	1%	-3%	-8%	21µM*	1%
Cc1ccc(C(=O)O)cc1NC(=O)C1=CSCCO1	-63*	-1%	-5%	4%	7%	-4%
CCOC(=O)C1C(=O)C=C(c2ccc(Br)cc2)CC1c1ccco1 (stereo not given)	-4	0%	/	?	23µM*	6%
CCc1ccc(NC(=O)CC2C(=O)N(c3ccc(OC)cc3)C(=O)N2Cc2cccs2)cc1 (stereo not given)	/	0%	/	-2%	?	/
FC(F)(F)c1ccccc1NC(=S)N1CCN(c2ccccn2)CC1	0	-1%	-2%	-9%	?	1%
COc1cccc(C2c3c(ncn(-c4ccccc4SC)c3=N)Oc3ccc4ccccc4c32)c1 (stereo not given)	/	/	/	-5%	4%	/
CCOC(=O)C1C(=O)C=C(c2cccc(NS(C)(=O)=O)c2)CC1c1ccco1 (stereo not given)	-2	9%	2%[46.1 µM]	-1%	-9%	/
CC12CC(c3ccccc3O1)N(C(=O)c1ccco1)C(=S)N2c1ccc(F)cc1 (stereo not given)	-1	0%	-2%	?	16µM*	4%
C=CCn1c(SCC(=O)NC2(C#N)CCCCC2)nnc1-c1ccncc1	-1	0%	3%	-3%	-26%	0%
CN(c1ccccc1)S(=O)(=O)c1cccc(NC(=O)CSc2nncs2)c1	0	3%	3%	-8%	21µM*	2%
O=C(Nc1ccc(Br)cn1)c1coc(=O)c(Br)c1	1	18µM*	10%	-1%	?	-6%
Cc1nc(C)c(C(=O)NCCC(c2ccccc2)c2ccccc2)o1	2	1%	-3%	-22%	10µM*	4%
COc1ccc(-n2nc(C(=O)NCC(=O)Nc3cccc(Cl)c3)c3ccccc3c2=O)cc1OC	-1	0%	5%	-18%	15µM*	9%
C=CCN(c1ccccc1)S(=O)(=O)c1cccc(C(=O)N2CC(C)CC(C)C2)c1 (stereo not given)	-1	5%	2%	?	21µM*	4%
Cc1ccc(NC(=O)C(=O)NCC2(c3ccccc3)CCCC2)cc1Cl	/	0%	/	13%	13%	/
[2H]C(CCOS(N)(=O)=O)c1ccc(C(C)(C)C)cc1 (stereo not given)	-1	-1%	-24%	-3%	5.2µM*	-3%
Cc1ccc(C)n1-c1nccc(-c2cccs2)n1	-9	?	-4%	?	?	3%
CC1=C(C(=O)N(C)C)CC(CC(=O)NC(c2ccccc2)c2ccccc2)C(=O)N1Cc1ccc(F)cc1 (stereo not given)	-1	0%	/	/	/	/
Cc1c(C(=O)Nc2nc3ccccc3[nH]2)oc2c(Cl)cccc12	-30*	20%	-9%[46.1 µM]	-2%	?	/
Cc1ccc(NC(=O)CSc2ccccc2)cc1S(=O)(=O)N1CCOCC1	2	-1%	-3%	0%	-6%	14%
COc1ccc(-c2cc3c(=O)n(CC(=O)Nc4ccc(Br)c(C)c4)ccn3n2)cc1OC	/	1%	/	0%	/	/
SMILES	CCT chaperon mod	Nrf2 ARE act	TCR act	A549 viability	Nrf2 block	A-T KAP1 phos
CCc1c(C)nc2nncn2c1NCc1ccc(OC)cc1	/	1%	/	-3%	?	/
Cc1ccc([N+](=O)[O-])cc1-c1ccc(/C=N/NC(=O)CN2CCOCC2)o1	3	13µM*	-2%	8%	-14%	-4%
CC(=O)Oc1ccc2ccccc2c1C(NC(=O)Cc1ccccc1)c1ccc(Cl)cc1 (stereo not given)	0	2%	4%	?	21µM*	0%
Cc1noc(C(=O)Nc2ccc(F)cc2F)c1Cl	1	8%	-5%	1%	?	-20%
CCCCn1c(-c2nonc2N)nc2ccccc21	-5	-1%	/	-20%	15µM*	31%
CCN(C(=O)CCn1cnc2onc(-c3ccc(F)cc3)c2c1=O)c1ccc(OC)cc1	/	1%	/	2%	?	/
CCCCC(=O)Nc1ccccc1C(=O)OCc1cc(=O)n2nc(C3CCCCC3)sc2n1	/	12%	/	1%	/	/
CCCCNCCCOc1cccc(Cl)c1	-2	0%	0%	-2%	/	11%
O=S(=O)(c1cc(C(F)(F)F)ccc1Cl)N1CCCCCC1	0	0%	-4%	-5%	-2%	?
CC(=O)n1cc(C2C(=O)CCCC2=O)c2ccccc21	2	1%	-4%	5%	/	-1%
S=C(NCCCc1cnc[nH]1)NCCN(Cc1ccc(Cl)c(Cl)c1)c1ccc(Br)cn1	/	/	/	3%	11%	/
CN(Cc1ccccc1F)C(=O)c1ccc(NC(=O)CC2SC(N3CCCCC3)=NC2=O)cc1 (stereo not given)	1	2%	2%	7%	15%	/
CCOC(=O)c1ccccc1NC(=O)Cc1ccc(OC)c(S(=O)(=O)N2CCOCC2)c1	1	0%	3%	-25%	18µM*	4%
CCn1cc(/C=N\NC(=O)Cc2ccc([N+](=O)[O-])cc2)c(C)n1	-39*	0%	-4%[46.1 µM]	-1%	2%	16%
O=C(Nc1ccc(Cl)cc1)Nc1nc(-c2ccccc2O)cs1	1	14%	-1%	-17%	?	40µM*
CCOC(=O)c1cnc(-c2ccccc2)nc1Oc1ccc(OC)cc1	3	0%	-12%	2%	4%	5%
O=C(Nc1nc2cc3c(cc2s1)OCCO3)c1cccc(N2C(=O)CCC2=O)c1	0	3%	-2%	0%	-21%	5%
